In the supplement of paper PMC10849652:
About 8,800 targets were measured; listed, in parts, are those with a hit and a random draw of the rest. About 0.5% of all pairs of compound and target were hits. Unmarked numbers belong to inactive results.

Tests used:
Experiment in all cases: log2 fold change, soluble protein after heating vs DMSO (PISA); higher = thermal stabilisation; K562 lysate, 10 uM; active = over 0.2 and 3.5 SD of the protein, either way, in both replicates (recomputed)
lapatinib = compound: CS(=O)(=O)CCNCc1ccc(-c2ccc3ncnc(Nc4ccc(OCc5cccc(F)c5)c(Cl)c4)c3c2)o1 [lapatinib]
Summary of the method: (§1)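 To prepare the extract, K562 pellets were dounce-homogenised in PBS pH 7.4 with 1 mM MgCl2, giving crude material at 1 mg/mL protein. This was treated with 10 μM compound for 30 min, then heated in aliquots for 3 min over 48°C-58°C before pooling and addition of NP-40 to 0.5% at 4°C. Centrifugation at 21,000xg for 90 min left soluble protein in the supernatant, which TMTpro 16plex LC-MS/MS quantified with equalised channel sums. Results are log-two fold changes in thermal stability compared with solvent controls, from duplicates.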

pictilisib = compound: CS(=O)(=O)N1CCN(Cc2cc3nc(-c4cccc5[nH]ncc45)nc(N4CCOCC4)c3s2)CC1 [pictilisib]
Summary of the method: as §1

crizotinib = compound: C[C@@H](Oc1cc(-c2cnn(C3CCNCC3)c2)cnc1N)c1c(Cl)ccc(F)c1Cl [crizotinib]
Summary of the method: as §1

[1] = compound: C[C@H](C1=CC=C(C=C1)C(=O)NC2=C3C=CNC3=NC=C2)N
Summary of the method: as §1

duvelisib = compound: C[C@H](Nc1ncnc2nc[nH]c12)c1cc2cccc(Cl)c2c(=O)n1-c1ccccc1 [duvelisib]
Summary of the method: as §1

gandotinib = compound: Cc1cc(Nc2cc(CN3CCOCC3)c3nc(C)c(Cc4ccc(Cl)cc4F)n3n2)n[nH]1 [gandotinib]
Summary of the method: as §1

tozasertib = compound: Cc1cc(Nc2cc(N3CCN(C)CC3)nc(Sc3ccc(NC(=O)C4CC4)cc3)n2)n[nH]1 [tozasertib]
Summary of the method: as §1

doramapimod = compound: Cc1ccc(-n2nc(C(C)(C)C)cc2NC(=O)Nc2ccc(OCCN3CCOCC3)c3ccccc23)cc1 [doramapimod]
Summary of the method: as §1

bafetinib = compound: Cc1ccc(NC(=O)c2ccc(CN3CC[C@H](N(C)C)C3)c(C(F)(F)F)c2)cc1Nc1nccc(-c2cncnc2)n1 [bafetinib]
Summary of the method: as §1

[2] = compound: Cc1cccc(CC(=O)N2CCc3c2ccc(-c2cn(C)c4ncnc(N)c24)c3F)n1
Summary of the method: as §1

nilotinib = compound: Cc1cn(-c2cc(NC(=O)c3ccc(C)c(Nc4nccc(-c5cccnc5)n4)c3)cc(C(F)(F)F)c2)cn1 [nilotinib]
Summary of the method: as §1

[3] = compound: Cc1nc(Nc2n[nH]c3c2CN(C(=O)N[C@H](CN(C)C)c2ccccc2)C3(C)C)c2sccc2n1
Summary of the method: as §1

dasatinib = compound: Cc1nc(Nc2ncc(C(=O)Nc3c(C)cccc3Cl)s2)cc(N2CCN(CCO)CC2)n1 [dasatinib]
Summary of the method: as §1

[4] = compound: Cc1ncc(-c2ccnc(Nc3ccc(S(C)(=O)=O)cc3)n2)n1C(C)C
Summary of the method: as §1

[5] = compound: Cn1cc(-c2ccc3c(c2)CCN3C(=O)Cc2cccc(C(F)(F)F)c2)c2c(N)ncnc21
Summary of the method: as §1

quisinostat = compound: Cn1cc(CNCC2CCN(c3ncc(C(=O)NO)cn3)CC2)c2ccccc21 [quisinostat]
Summary of the method: as §1

tipifarnib = compound: Cn1cncc1[C@@](N)(c1ccc(Cl)cc1)c1ccc2c(c1)c(-c1cccc(Cl)c1)cc(=O)n2C [tipifarnib]
Summary of the method: as §1

[6] = compound: NC(=O)Nc1cc(-c2cccc(F)c2)sc1C(=O)N[C@H]1CCCNC1
Summary of the method: as §1

[7] = compound: NC(=O)c1cnc(N[C@@H]2CCCC[C@@H]2N)nc1Nc1cccc(-n2nccn2)c1
Summary of the method: as §1

[8] = compound: NC1(c2ccc(-c3nc4ccn5c(=O)[nH]nc5c4cc3-c3ccccc3)cc2)CCC1
Summary of the method: as §1

Sequence of UniProt Q9H078 (Q9H078 whole entry, looked up): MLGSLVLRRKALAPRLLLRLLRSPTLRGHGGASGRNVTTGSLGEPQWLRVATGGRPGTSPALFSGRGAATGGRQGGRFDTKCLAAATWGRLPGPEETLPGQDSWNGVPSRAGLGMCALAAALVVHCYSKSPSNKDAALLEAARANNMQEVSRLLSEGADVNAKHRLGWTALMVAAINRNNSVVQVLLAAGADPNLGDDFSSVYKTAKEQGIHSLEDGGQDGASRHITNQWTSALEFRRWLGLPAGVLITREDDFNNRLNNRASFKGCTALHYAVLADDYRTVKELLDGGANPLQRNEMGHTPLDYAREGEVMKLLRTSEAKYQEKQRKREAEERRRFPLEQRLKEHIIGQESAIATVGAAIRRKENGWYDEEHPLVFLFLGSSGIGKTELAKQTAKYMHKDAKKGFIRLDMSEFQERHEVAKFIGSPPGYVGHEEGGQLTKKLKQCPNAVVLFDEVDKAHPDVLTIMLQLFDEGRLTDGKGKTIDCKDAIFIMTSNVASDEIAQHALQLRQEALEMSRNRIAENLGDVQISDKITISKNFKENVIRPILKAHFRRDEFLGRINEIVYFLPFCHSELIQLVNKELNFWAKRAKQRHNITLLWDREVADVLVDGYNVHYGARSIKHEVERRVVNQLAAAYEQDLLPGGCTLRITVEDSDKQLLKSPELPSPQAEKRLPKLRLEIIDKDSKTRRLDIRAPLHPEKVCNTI
Sequence of UniProt Q9UJA2 (Q9UJA2 whole entry, looked up): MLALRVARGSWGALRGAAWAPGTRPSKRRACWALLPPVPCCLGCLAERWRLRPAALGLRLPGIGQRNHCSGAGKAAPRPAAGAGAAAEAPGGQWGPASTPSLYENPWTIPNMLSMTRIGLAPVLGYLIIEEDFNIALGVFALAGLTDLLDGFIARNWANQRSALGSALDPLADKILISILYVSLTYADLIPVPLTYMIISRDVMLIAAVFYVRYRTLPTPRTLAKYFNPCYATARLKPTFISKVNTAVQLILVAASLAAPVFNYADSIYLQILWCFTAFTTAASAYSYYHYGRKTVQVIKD
Sequence of UniProt Q7Z460 (Q7Z460 whole entry, looked up): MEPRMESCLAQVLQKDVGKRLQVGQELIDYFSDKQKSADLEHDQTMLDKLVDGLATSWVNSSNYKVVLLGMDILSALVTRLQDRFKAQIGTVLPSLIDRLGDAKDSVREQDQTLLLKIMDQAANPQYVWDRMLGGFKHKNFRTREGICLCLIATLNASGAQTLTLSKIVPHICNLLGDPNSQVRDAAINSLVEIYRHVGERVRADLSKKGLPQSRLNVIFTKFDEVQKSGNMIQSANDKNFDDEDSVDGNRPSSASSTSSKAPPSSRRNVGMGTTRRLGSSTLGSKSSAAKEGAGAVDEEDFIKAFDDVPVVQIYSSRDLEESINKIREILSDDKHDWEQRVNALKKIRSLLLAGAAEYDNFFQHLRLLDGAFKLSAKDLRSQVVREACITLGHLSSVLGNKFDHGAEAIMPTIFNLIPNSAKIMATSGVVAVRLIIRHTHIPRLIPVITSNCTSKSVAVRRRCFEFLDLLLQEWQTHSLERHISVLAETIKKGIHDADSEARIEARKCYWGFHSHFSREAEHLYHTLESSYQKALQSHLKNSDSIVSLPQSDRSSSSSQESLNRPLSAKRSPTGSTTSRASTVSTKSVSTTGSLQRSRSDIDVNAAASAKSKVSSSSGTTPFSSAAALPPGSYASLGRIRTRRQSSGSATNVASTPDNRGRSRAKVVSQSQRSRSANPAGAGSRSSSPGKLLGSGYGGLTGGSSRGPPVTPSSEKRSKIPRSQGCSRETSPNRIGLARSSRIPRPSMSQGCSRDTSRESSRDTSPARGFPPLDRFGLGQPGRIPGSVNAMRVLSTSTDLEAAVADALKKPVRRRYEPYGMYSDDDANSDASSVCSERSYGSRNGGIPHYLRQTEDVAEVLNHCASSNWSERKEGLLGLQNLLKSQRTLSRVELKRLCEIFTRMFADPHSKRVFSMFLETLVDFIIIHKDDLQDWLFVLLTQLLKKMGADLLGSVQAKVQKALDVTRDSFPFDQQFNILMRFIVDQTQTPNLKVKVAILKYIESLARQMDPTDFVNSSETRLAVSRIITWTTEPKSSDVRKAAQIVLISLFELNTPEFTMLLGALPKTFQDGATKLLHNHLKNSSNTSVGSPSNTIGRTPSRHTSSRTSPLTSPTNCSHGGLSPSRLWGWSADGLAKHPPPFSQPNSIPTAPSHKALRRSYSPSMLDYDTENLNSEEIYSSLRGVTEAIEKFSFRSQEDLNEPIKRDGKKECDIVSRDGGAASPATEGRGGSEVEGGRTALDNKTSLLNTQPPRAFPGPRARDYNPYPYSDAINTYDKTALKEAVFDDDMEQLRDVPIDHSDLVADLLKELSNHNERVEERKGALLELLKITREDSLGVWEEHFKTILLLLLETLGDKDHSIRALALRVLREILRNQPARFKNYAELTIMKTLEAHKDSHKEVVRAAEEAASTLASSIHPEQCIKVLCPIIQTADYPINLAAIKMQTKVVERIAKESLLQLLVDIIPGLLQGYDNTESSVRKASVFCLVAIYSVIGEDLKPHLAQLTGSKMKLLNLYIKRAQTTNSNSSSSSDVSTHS
Sequence of UniProt Q9BQ75 (Q9BQ75 whole entry, looked up): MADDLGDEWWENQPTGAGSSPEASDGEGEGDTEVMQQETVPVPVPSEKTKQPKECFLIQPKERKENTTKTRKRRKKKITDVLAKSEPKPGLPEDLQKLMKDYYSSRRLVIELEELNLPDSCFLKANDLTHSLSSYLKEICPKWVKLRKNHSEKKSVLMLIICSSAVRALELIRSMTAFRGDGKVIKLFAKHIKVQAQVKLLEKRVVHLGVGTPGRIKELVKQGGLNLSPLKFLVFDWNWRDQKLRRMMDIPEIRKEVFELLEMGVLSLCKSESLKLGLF
Sequence of UniProt Q6UWP2 (Q6UWP2 whole entry, looked up): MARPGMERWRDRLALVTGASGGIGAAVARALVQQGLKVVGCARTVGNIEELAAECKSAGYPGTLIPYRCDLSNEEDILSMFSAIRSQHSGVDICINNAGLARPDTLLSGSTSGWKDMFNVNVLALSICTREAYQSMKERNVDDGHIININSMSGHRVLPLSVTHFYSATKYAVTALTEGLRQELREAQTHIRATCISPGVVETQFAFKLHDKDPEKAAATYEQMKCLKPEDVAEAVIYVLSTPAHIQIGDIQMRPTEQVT
Sequence of UniProt P39880 (P39880 whole entry, looked up): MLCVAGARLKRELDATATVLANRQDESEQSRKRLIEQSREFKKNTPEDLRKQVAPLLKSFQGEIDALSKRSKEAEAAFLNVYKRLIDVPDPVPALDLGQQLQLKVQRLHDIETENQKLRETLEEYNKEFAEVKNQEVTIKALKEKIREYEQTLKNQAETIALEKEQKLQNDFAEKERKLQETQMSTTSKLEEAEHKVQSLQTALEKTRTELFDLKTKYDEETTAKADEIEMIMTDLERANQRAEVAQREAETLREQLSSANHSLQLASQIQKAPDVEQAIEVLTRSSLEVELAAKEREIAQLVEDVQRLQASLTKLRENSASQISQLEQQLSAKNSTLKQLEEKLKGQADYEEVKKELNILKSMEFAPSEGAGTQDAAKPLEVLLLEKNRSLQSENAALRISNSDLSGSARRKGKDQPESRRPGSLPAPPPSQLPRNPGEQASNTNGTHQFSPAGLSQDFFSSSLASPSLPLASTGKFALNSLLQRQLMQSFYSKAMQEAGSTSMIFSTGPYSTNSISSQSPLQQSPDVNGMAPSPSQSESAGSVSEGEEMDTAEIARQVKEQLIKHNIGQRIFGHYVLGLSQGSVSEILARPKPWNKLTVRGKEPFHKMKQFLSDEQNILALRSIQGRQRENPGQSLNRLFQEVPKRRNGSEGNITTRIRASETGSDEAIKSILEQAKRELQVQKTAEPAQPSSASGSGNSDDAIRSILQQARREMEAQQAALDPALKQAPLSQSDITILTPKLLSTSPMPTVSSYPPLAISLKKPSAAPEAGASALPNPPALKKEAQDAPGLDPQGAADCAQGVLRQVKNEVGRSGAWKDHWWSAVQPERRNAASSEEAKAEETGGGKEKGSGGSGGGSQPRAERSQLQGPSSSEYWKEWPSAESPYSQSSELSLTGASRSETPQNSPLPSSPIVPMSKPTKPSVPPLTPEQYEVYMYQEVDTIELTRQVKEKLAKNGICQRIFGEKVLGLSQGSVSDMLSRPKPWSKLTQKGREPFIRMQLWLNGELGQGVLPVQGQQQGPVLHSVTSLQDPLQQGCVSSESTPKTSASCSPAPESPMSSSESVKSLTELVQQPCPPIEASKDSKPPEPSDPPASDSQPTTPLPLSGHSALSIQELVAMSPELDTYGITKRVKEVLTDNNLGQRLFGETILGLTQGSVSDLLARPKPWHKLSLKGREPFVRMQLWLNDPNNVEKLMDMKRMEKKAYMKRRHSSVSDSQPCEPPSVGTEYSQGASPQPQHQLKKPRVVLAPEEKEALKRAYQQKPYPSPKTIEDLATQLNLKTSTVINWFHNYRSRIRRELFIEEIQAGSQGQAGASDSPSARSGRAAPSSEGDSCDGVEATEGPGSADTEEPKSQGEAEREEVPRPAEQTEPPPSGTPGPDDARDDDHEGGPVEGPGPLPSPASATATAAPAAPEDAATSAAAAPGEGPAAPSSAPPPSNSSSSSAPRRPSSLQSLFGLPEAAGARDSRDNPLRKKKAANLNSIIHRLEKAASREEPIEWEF
Sequence of UniProt Q92989 (Q92989 whole entry, looked up): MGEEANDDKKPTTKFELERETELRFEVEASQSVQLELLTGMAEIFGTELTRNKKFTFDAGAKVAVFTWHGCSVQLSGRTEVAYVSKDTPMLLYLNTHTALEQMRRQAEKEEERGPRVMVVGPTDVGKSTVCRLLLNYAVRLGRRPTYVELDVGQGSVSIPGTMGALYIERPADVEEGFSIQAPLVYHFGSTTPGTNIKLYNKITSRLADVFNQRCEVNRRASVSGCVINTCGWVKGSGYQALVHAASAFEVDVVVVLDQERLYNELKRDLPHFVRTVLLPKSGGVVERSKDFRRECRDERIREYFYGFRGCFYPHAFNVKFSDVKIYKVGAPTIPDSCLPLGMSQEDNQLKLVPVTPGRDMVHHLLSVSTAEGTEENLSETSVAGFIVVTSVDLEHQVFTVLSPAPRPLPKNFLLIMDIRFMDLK

Target	log2 fold change (lapatinib)	log2 fold change (pictilisib)	log2 fold change (crizotinib)	log2 fold change [1]	log2 fold change (duvelisib)	log2 fold change (gandotinib)	log2 fold change (tozasertib)	log2 fold change (doramapimod)	log2 fold change (bafetinib)	log2 fold change [2]	log2 fold change (nilotinib)	log2 fold change [3]	log2 fold change (dasatinib)	log2 fold change [4]	log2 fold change [5]	log2 fold change (quisinostat)	log2 fold change (tipifarnib)	log2 fold change [6]	log2 fold change [7]	log2 fold change [8]
CMSS1 (UniProt Q9BQ75)	0.012	0.016	-0.021	0.176	-0.001	-0.086	0.009	0.015	-0.026	-0.015	-0.025	0.014	-0.019	0	0.014	0.023	0.06	0.013	0.004	0.031
CYP4V2 (UniProt Q6ZWL3)	0.049	-0.441 (active)	0.12		0.031			0.027	0.177				-0.041		0.049	0.103		-0.026	-0.101	-0.033
CNOT4 isoform 9 (UniProt O95628)	-0.006	-0.014	0.077	-1.01 (active)	-0.009	0.298	0.04	-0.184	-0.031	0.271			-0.062		-0.052	0.17		-0.058	0.081	-0.024
CLASP1 (UniProt Q7Z460)	0		-0.051	-0.09	-0.003	0.188	0.004	0.03	-0.042	0.185	-0.015	0.021	-0.097	0.013	0.016	-0.085	-0.051	-0.022	0.012	-0.018
CMPK2 (UniProt Q5EBM0)	0.065	0	0.007	-0.074	0.043	0.008	0.018	-0.01	-0.061	0.056	-0.075	-0.01	-0.067	0.005	-0.011	-0.02	0.042	0.032	-0.006	0.013
CHMP4A (UniProt H0YIN6)	-0.078	-0.071	-0.211	-0.091	0	0.451		-0.059	-0.098	0.325			0.294		-0.06	-0.502		0.041	0.066	
DENND1B (UniProt Q6P3S1)	0.1	0.096	-0.019	0.003	-0.08	-0.194		-0.072	0.154	-0.03	0.042	-0.073	0.073	-0.05	-0.09	-0.16	0.017	0.211	0.2	0.209
CUX1 isoform 3 (UniProt P39880)	-0.01	-0.045	0.004	0.076	0.007	-0.116	0.032	-0.025	-0.012	0.007	-0.029	0.026	-0.04	0.012	0.006	-0.02	-0.057	0.006	0.03	-0.015
CTNNBL1 (UniProt Q8WYA6)	0	-0.011	-0.032	0.015	0	-0.058	0.033	0.058	-0.103	0.043	-0.034	0.02	0.025	-0.013	-0.065	-0.008	-0.019	0.02	0.011	-0.138
CLCN3 (UniProt P51790)	0.004		0.014	-0.09	-0.017	-0.106	-0.008	0.033	-0.004	0.13	0.15	-0.043	-0.033	0.117	0.046	0.056	-0.097	-0.064	-0.002	0.071
DHRS11 (UniProt Q6UWP2)	-0.017	0.014	0.024	-0.035	0.024	-0.007	0.028	-0.032	-0.051	-0.02	0.058	0.017	-0.018	0.008	0.03	0.024	0.002	0.037	0.002	0
CLPB isoform 2 (UniProt Q9H078)	-0.034		-0.03	0.024	-0.015	-0.093	0.046	-0.01	-0.072	0.039	-0.011	-0.003	0.076	-0.03	0.018	0.008	-0.004	0.005	0.031	-0.016
DONSON (UniProt Q9NYP3)	-0.012	-0.019	-0.012	-0.32	0.007	0.196		0.07	-0.033	-0.157	0.035	0.004	-0.031	0.066	-0.035	-0.051	-0.024	-0.003	-0.022	0.082
CRLS1 (UniProt Q9UJA2)	-0.003	-0.107	-0.086	0.084		-0.105		-0.062	-0.437	-0.176	0.1	-0.096		-0.143		-0.122	-0.01	0.066	-0.018	-0.067
CSNK1E (UniProt P49674)	-0.026	0.103	0.004	0.135	-0.016	-0.134	-0.065	0.003	-0.024	-0.061	-0.025	-0.008	0.053	0.091	-0.078	-0.075	-0.092	0.059	0.055	-0.06
CNIH4 (UniProt Q9P003)	0.005	-0.139	-0.055		0.092		-0.06	-0.082	-0.248		0.074	-0.327	0.132	-0.12	0.063	-0.068	-0.515 (active)	0.088	0.076	-0.136
CLP1 (UniProt Q92989)	-0.003		-0.041	-0.12	-0.056	0.008	0.004	0.032	0.01	0.047	-0.029	0.039	-0.037	-0.039	0.119	-0.065	-0.011	0.029	-0.027	0.026
